Screening results deposited in PubChem by Johns Hopkins Ion Channel Center.
KCNQ2 enhance = potentiators of rat KCNQ2 potassium channel. Potassium voltage-gated channel subfamily KQT member 2 (Rattus norvegicus), O88943. B-score at 10 µM. AID 2239, 2010. actives 0.54% (n = 310,000). CHO-K1 KCNQ2, FluxOR thallium flux fluorescence; hits give high values;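 active = fluorescence ratio B-score at least 3 SD of library B-scores, with initial fluorescence B-score within 3 of them, cut at about 5.3 in these data; same plate scores as AID 2156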;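 also: B-score of peak minus minimum over baseline fluorescence ratio after K+ and Tl+ stimulus; positive B-score means potentiation of KCNQ2 with more thallium influx and brighter signal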
Target sequence (O88943 whole entry, looked up): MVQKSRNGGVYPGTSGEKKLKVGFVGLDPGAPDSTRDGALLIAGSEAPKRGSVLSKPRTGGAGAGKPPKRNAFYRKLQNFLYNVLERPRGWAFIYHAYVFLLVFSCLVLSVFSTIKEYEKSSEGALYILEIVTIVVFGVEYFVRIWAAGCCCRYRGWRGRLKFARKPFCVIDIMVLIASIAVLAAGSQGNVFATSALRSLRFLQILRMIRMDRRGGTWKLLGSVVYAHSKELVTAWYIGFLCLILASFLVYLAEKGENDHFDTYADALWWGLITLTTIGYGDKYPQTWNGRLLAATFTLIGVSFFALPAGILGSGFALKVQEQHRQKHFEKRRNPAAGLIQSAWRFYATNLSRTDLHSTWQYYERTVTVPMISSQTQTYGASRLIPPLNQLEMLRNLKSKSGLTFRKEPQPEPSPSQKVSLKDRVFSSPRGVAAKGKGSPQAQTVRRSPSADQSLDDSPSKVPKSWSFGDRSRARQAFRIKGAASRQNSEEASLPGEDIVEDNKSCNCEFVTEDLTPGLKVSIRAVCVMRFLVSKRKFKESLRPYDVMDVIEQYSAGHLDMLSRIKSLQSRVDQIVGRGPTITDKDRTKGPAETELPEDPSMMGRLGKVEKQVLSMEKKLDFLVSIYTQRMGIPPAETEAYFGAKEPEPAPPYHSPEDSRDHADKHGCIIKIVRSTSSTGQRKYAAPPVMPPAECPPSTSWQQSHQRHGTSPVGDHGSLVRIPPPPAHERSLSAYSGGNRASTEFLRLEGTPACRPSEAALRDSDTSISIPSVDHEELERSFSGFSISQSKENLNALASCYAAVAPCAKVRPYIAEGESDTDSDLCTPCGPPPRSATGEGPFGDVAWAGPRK
KCNQ2 block = rat KCNQ2 potassium channel inhibitors, primary screen, cell-based, CHO-K1, FluxOR thallium flux, B-score. B-score at 10 µM. AID 2156, 2009. actives 1.1% (n = 310,000). 20 min; hits give low values. Potassium voltage-gated channel subfamily KQT member 2 (Rattus norvegicus), O88943;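 active = fluorescence ratio B-score at most minus 3 library SDs, with starting brightness B-score within 2 library SDs, cut at about -5.5 in these data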
KCNQ2 block conf = rat KCNQ2 potassium channel inhibitors, confirmation, cell-based, thallium flux. shares compounds with KCNQ2 block. KCNQ2-expressing cells, inhibition; hits give low values. activity change, negative = inhibition, % at 10 µM. actives 57% (n = 1,000). AID 493025, 2011;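 also: 0% = vehicle wells and values are ratio percent relative to vehicle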
KCNQ1 spec = human KCNQ1 channel inhibition, counter-screen for KCNQ2 inhibitor project, cell-based, FluxOR thallium flux | activity change, negative = inhibition, % at 10 µM | AID 493026, 2011 | shares compounds with KCNQ2 block | actives 15% (n = 1,000) | KCNQ1-expressing cells, FluxOR thallium flux fluorescence; hits give low values;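 active = activity change at least 3 SD of negative controls below their mean in both duplicate wells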;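 also: CHO cells stably transfected with KCNQ1 and depolarized by potassium stimulus; peak minus minimum fluorescence over baseline after thallium addition; 0% = vehicle negative control and -100% = blank without thallium stimulus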
CHO parental ctr = thallium flux change in parental CHO cells, counter-screen for KCNQ2 inhibitor project; hits give low values; AID 493029, 2011; activity change, % at 10 µM; actives 14% (n = 1,000); shares compounds with KCNQ2 block;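 also: 0% = vehicle negative controls with stimulus buffer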
KCNQ2 patch conf = rat KCNQ2 channel inhibitors, confirmation, cell-based, automated patch clamp, single concentration; shares compounds with KCNQ2 block; KCNQ2-expressing cells, automated patch clamp current; calls only at 10 µM; actives 49% (n = 550); AID 588531, 2011
* = called active by the depositor; i = inactive; nt = no result given; + = active, no number. The list is not random: actives were taken first. Their share in the collection is about 1.6%. Unless noted, no rule for the calls is given here.

SMILES	KCNQ2 enhance	KCNQ2 block	KCNQ2 block conf	KCNQ1 spec	CHO parental ctr	KCNQ2 patch conf
O=C(/C=C/c1ccc([N+](=O)[O-])cc1)c1cccnc1	-9.9	-9.9*	i	i	i	nt
Cc1cc(C)cc(N(C(=O)CNS(=O)(=O)c2ccccc2)C(C(=O)NCc2ccccc2)c2ccc(C)o2)c1 (stereo not given)	nt	i	nt	nt	nt	nt
CCc1c(O)nc(SCC(=O)Nc2nc3ccccc3s2)n(C2CCCCC2)c1=O	1.4	i	nt	nt	nt	nt
CCOC(=O)C(NC(=O)c1ccc(Cl)cc1Cl)(Nc1ccc(C)cc1)C(F)(F)F (stereo not given)	-8.5	-8.5*	i	i	i	nt
CC1CN(S(=O)(=O)c2cc(C(=O)N(CCc3ccccc3)Cc3ccccc3)ccc2Cl)CC(C)O1 (stereo not given)	-7.2	-7.2*	i	i	i	nt
O=C(CCN1CCOCC1)c1ccccc1	-9.9	-9.9*	i	i	i	nt
COc1ccc(C(=O)N(CCc2ccccc2)Cc2cccs2)c(OC)c1	nt	i	nt	nt	nt	nt
Cc1ccc(O)c(C(CC(=O)NC(C)C)c2ccccc2)c1 (stereo not given)	0.44	i	nt	nt	nt	nt
CCCn1c(=O)c(C(=O)NC(C)c2ccccc2)c(O)c2ccccc21 (stereo not given)	-11	-11*	i	i	i	nt
CC(C)(C)n1nnnc1C(c1cccs1)N1CCCC2(CCCCC2)C1 (stereo not given)	-7.5	-7.5*	-33%*	-38%*	-30%*	i
Cc1cccc(C)c1OCC(O)CN(Cc1ccccc1O)C1CCCCC1 (stereo not given)	-8.4	-8.4*	-41%*	-43%*	-36%*	+
N#Cc1ccc(S(=O)(=O)NC2CCCCNC2=O)cc1 (stereo not given)	nt	i	nt	nt	nt	nt
COC(=O)c1cccc(Nc2c3c(nc4ccccc24)CCC3)c1	-6.6	-6.6*	-26%*	i	i	+
O=C(NCCc1ccccn1)c1ccc2nc(Cc3ccccc3F)oc2c1	1.4	i	nt	nt	nt	nt
CC(C)C[C@H](NC(=O)N1c2ccccc2NC(=O)[C@@H]1C(C)C)C(=O)N[C@@H](Cc1ccccc1)C(=O)O	nt	i	nt	nt	nt	nt
COc1cc(C)c(CN2CCC(n3nccc3NC(=O)C3CC3)CC2)cc1C	0.7	i	nt	nt	nt	nt
CC(=O)Nc1ccc(NC(=O)C(C)c2cccc(C(=O)c3ccccc3)c2)cc1 (stereo not given)	0.37	i	nt	nt	nt	nt
CCOC(=O)CCc1c(C)c2ccc3c(c2oc1=O)CN(CCCO)CO3	0.61	i	nt	nt	nt	nt
C/C(=C/C=N/Nc1nc(N2CCCCC2)nc(N2CCCCC2)n1)c1ccccc1	-7.2	-7.2*	-29%*	i	i	i
CCOc1ccc(CN(CCC#N)C(=S)NC(=O)c2ccccc2)cc1	0.91	i	nt	nt	nt	nt
CCCn1c(CN2CCN(C(=O)OCC)CC2)nc2cc([N+](=O)[O-])ccc21	1.1	i	nt	nt	nt	nt
COC(=O)c1ccccc1OCCCOc1ccc(C=O)cc1OC	nt	i	nt	nt	nt	nt
N#CCCC(CCC#N)(CCC#N)c1cc[n+](CCc2ccccn2)cc1	nt	i	nt	nt	nt	nt
CCN(CC)CCNC(=O)c1ccc(NC(=O)COc2ccccc2F)cc1	2	i	nt	nt	nt	nt
COc1ccc(-c2oc3c4c(cc(OC)c3c(=O)c2CC=C(C)C)OC(C)(C)C=C4)c(OC)c1	-9	-9*	i	i	i	nt
SMILES	KCNQ2 enhance	KCNQ2 block	KCNQ2 block conf	KCNQ1 spec	CHO parental ctr	KCNQ2 patch conf
O=C(N1CCN(c2ccccc2F)CC1)C12CC3CC(CC(C3)C1)C2	-7.6	-7.6*	-26%*	i	i	+
O=C(CN1C(=O)NC2(CCCCCCC2)C1=O)NC1CCCc2ccccc21 (stereo not given)	-7.5	-7.5*	-19%*	i	i	+
CC1(C)CC(=O)C=C(NCCN2CCN(C(=S)NC3CCCCC3)CC2)C1	nt	i	nt	nt	nt	nt
O=[N+]([O-])c1cccc(C2(O)COc3ccccc3O2)c1 (stereo not given)	nt	i	nt	nt	nt	nt
CCS(=O)(=O)N1Cc2ccccc2CC1C(=O)N(C)Cc1ccc(OC)c(F)c1 (stereo not given)	nt	i	nt	nt	nt	nt
COc1ccc(OC)c(/C=C/C(=O)N2CCCc3ccccc32)c1	-7	-7*	-38%*	i	i	i
CC(C)CO/C(=N/S(=O)(=O)c1ccccc1)c1ccccc1	0.96	i	nt	nt	nt	nt
COc1ccc(C)cc1NC(=O)CN(C)S(=O)(=O)c1ccc2c(c1)CC(C)N2C(C)=O (stereo not given)	0.65	i	nt	nt	nt	nt
Cc1cccc(N2CCN(S(=O)(=O)c3c(C)[nH]c(C)c3C(=O)N3CCCC3)CC2)c1C	nt	i	nt	nt	nt	nt
